Shown are actives, neighbours in structure and some others; about 4.8% of the full set was active somewhere.
Calb FLC = C. albicans growth inhibition with fluconazole, primary screen, CaCi-2 strain, Alamar Blue fluorescence. C. albicans CaCi-2 (fluconazole-resistant clinical isolate) + fluconazole, 48 h. growth inhibition, % (no concentration beside the values). 300,000 compounds, 0.57% hits;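 active = growth inhibition above about 58% in most replicates, limit read from the data, passing the limit was not always enough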;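 also: all wells also contain fluconazole at 8 µg/ml as a sub-toxic cotreatment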
CSC inhib = cancer stem cell viability inhibitors, primary screen, luminescence; cancer stem cell-like cells viability; inhibition, % at 7.5 µM; 300,000 compounds, 1.1% hits; AID 2717, 2010; in the data active = inhibition above about 75%; tested in HMLE shEcad cells
MPTP block = mitochondrial permeability transition pore inhibitors, primary screen, biochemical, isolated mouse mitochondria, absorbance; Ca2+ swelling absorbance, 30 min; inhibition, % at 10 µM; 360,000 compounds, 1.4% hits;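 active = inhibition of 50% or more, scaled per plate between neutral and stimulator controls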
Mdm2 MdmX PPI = inhibitors of human Mdm2-MdmX association, primary screen, cell-based, luminescence, split luciferase, SaOS-2, uHTS; Protein Mdm4 (Homo sapiens) + E3 ubiquitin-protein ligase Mdm2 (Homo sapiens), …; 330,000 compounds, 3% hits; SaOS-2 split-luciferase Mdm2/MdmX complementation; inhibition, % at 8 µM;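 active = inhibition of at least 50% at 8 µM in the primary screen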
Target sequence (O15151 whole entry, looked up): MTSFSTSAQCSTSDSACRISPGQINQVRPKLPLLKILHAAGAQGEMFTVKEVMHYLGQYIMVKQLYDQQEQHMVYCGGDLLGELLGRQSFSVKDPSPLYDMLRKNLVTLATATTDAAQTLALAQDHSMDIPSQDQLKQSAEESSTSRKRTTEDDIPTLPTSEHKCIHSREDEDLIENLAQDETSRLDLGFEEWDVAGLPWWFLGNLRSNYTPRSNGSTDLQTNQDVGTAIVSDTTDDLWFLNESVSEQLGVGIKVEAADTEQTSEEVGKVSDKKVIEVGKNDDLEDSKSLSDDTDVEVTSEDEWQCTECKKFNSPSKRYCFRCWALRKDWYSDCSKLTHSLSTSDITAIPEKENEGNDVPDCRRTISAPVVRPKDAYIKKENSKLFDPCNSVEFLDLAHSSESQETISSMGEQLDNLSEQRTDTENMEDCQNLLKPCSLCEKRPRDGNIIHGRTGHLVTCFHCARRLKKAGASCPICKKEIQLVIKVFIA
Target sequence (Q00987 whole entry, looked up): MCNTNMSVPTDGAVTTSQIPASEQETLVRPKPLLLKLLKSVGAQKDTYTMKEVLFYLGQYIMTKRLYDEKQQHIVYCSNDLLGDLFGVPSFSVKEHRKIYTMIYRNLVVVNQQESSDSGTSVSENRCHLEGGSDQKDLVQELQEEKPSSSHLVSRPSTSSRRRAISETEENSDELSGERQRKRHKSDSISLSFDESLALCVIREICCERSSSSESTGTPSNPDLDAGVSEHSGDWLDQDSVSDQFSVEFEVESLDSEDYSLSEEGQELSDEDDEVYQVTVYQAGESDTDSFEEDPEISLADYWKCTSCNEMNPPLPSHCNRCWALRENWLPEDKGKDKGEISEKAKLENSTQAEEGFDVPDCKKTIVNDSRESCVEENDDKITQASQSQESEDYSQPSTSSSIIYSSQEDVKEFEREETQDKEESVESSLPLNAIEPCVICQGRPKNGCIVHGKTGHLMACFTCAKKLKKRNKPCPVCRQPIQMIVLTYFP
Beta apoptosis = inhibitors of cytokine-induced beta cell apoptosis, primary screen, luminescence; INS-1E cytokine-induced death, ATP luminescence, 48 h; percent of positive-control rescue, neutral wells zero; protection from apoptosis, % (test concentration not listed); 300,000 compounds, 0.8% hits;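 active = Every replicate reaches about 75%, or at least half do and their mean reaches it too, limit read from the data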;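 also: higher means more ATP so stronger rescue from cytokine killing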
Mdm2 MdmX conf = Mdm2-MdmX complex disruptors, retested hits, confirmation, luminescence, single concentration | shares compounds with Mdm2 MdmX PPI | Mdm2-MdmX binding, luminescent assay | inhibition, % at 8 µM | 10,000 compounds, 55% hits | AID 489028, 2010; in the data active = inhibition above about 40%
Full FLuc ctr = full-length luciferase signal inhibition, confirmation, counter-screen for Mdm2/MdmX interaction inhibitor project, cell-based, single concentration, SaOS-2; shares compounds with Mdm2 MdmX PPI; SaOS-2 full-length luciferase counterscreen, luminescence; inhibition, % at 8 µM; 6,200 compounds, 77% hits;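 active = mean inhibition at 8 µM reaching about 37%, which flags the compound as non-specific, limit read from the data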;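 also: p53-null SaOS-2 cells with luciferase driven by a doxycycline-inducible promoter; compound on cells about two nights before reading with doxycycline added after day one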
A number is an active result; 0 = inactive; ? = inconclusive; - = no result given.

SMILES | Calb FLC | CSC inhib | MPTP block | Mdm2 MdmX PPI | Beta apoptosis | Mdm2 MdmX conf | Full FLuc ctr
O=C(NCc1cccnc1)c1csc([C@@H]2C[C@H](O)[C@@H](CO)O2)n1 | - | - | 0 | - | - | - | -
COC(=O)C1=C(C)N(Cc2ccccc2)C(=NCCc2ccccn2)N[C@H]1c1cccc(C(F)(F)F)c1 | - | 0 | 0 | 81 | 0 | 51 | 59
COc1ccc(-c2csc(NC(=S)NC(=O)/C=C/c3ccccc3)n2)cc1Br | 0 | 0 | - | 55 | 0 | 0 | -
Cc1ccc2c(c1)C(c1ccc([N+](=O)[O-])cc1)=NNC(c1ccc(Br)cc1)=N2 | 0 | 0 | 0 | 71.4 | 0 | 0 | -
COc1ccc(C(=O)N/N=C/c2cc(Br)ccc2O)cc1OC | 0 | 0 | 0 | 67 | 104 | 64 | 0
COc1cc2c(cc1OC)CN(c1nc(CN3CCCCC3)nc3sc4c(c13)CCCC4)CC2 | 0 | 0 | 0 | 53 | 0 | 44 | 62
COc1ccc(C2=Nn3c(nnc3-c3ccccc3Cl)SC2)cc1OC1CCCC1 | - | - | 0 | 73 | ? | 49 | 54
CCN(CC)S(=O)(=O)c1cccc(C(=O)N/N=C(\C)c2ccc(O)cc2O)c1 | 0 | - | 0 | 73 | - | 57 | 106
O=C(C[C@H]1C[C@H](C(=O)N2CCCCC2)[C@@]2(CCc3ccccc3)c3[nH]c4ccc(Cl)cc4c3CCN2C1=O)NCc1cccc(C(F)(F)F)c1 | - | - | 0 | 66 | - | 61 | 0
O=C(Nc1ccc(Cl)c(Cl)c1)N1CCCCCC1 | 0 | 0 | 0 | 0 | 0 | - | -
Cn1c(=O)c2c(nc(NCCc3ccccc3)n2Cc2ccc(F)cc2)n(C)c1=O | 0 | 0 | 0 | 0 | 0 | - | -
COC1CCCN(Cc2cn(C)nc2-c2ccc(Oc3ccccc3)cc2)C1 (stereo not drawn) | 0 | 0 | 0 | 0 | 0 | - | -
COc1ccc(CN(C)CC(O)COC(c2ccc(OC)cc2)c2ccc(OC)cc2)cc1 (stereo not drawn) | 0 | - | 0 | 0 | 0 | - | -
CCc1ccccc1CC1CN(Cc2ccccc2)Cc2ccccc2N1c1ccc(OC)cc1 (stereo not drawn) | - | - | 0 | - | - | - | -
CC(=O)N1c2ccc3ccccc3c2C2C=CCC2C1c1ccc(Br)cc1 (stereo not drawn) | - | 0 | - | - | 0 | - | -
NNC(=S)Nc1ccc(S(=O)(=O)N2CCOCC2)cc1 | 0 | 0 | 0 | 0 | 0 | - | -
CCCCCCCC[n+]1cccc2c3ccccc3ccc21 | 102.0 | 0 | 0 | 86.4 | 107.6 | 83.8 | 0
Cc1c(C(=O)Nc2ccc(F)cc2)oc2ccc(S(=O)(=O)N3CC(C)CC(C)C3)cc12 (stereo not drawn) | 0 | 0 | 0 | 64.2 | 0 | 0 | 68.6
COc1cc(-c2nnc3n2N=C(c2ccccc2)CS3)cc(OC)c1OC | 0 | 0 | 0 | 74 | 0 | 69 | 57
COc1ccc(NS(=O)(=O)c2cc(NC(=O)c3ccccc3)ccc2N2CCOCC2)cc1 | - | 0 | 0 | 60.0 | 0 | 0 | -
CC(C)N(c1ccccc1)c1ccc(NC(=O)[C@@H]2O[C@H](CO)[C@@H](O)[C@H]2O)cc1 | - | - | 0 | - | - | - | -
CC/C(=C\C1CCCCC1)C(NP(=O)(c1ccccc1)c1ccccc1)c1ccccc1 (stereo not drawn) | 0 | 126.3 | 0 | 55.4 | 0 | 0 | -
Cc1ccccc1Cn1c(CN2CCN(c3ccc(F)cc3)CC2)nc2c1c(=O)n(C)c(=O)n2C | 0 | 0 | - | 62.1 | 0 | 0 | -
Cc1ccc(S(=O)(=O)NC(=O)C2(C)CCN2C(=O)Cc2cccs2)nc1 (stereo not drawn) | - | - | 0 | - | - | - | -
Cc1ccc(N=C(NOCc2ccc(Cl)cc2Cl)c2nonc2N)c(C)c1 | 0 | 0 | 0 | 0 | 0 | - | -
SMILES | Calb FLC | CSC inhib | MPTP block | Mdm2 MdmX PPI | Beta apoptosis | Mdm2 MdmX conf | Full FLuc ctr
O=C(NCCCc1ccccc1)c1c(O)nc2sccn2c1=O | 0 | 0 | 0 | 75.3 | - | 56.8 | 51.9
CC1(C(=O)Nc2ccc3c(c2)OCCO3)CN(S(C)(=O)=O)CC(=O)N1CC(F)(F)F (stereo not drawn) | - | - | 0 | - | - | - | -
CC(C)NC(=O)C1C(c2ccc(C(F)(F)F)cc2)=Nc2ccccc2N1C(=O)c1cccc2ccccc12 (stereo not drawn) | - | - | 0 | - | - | - | -
CN(CC(=O)Nc1ccc(F)c(F)c1F)C(=O)c1ccc2c(c1)OCCO2 | 0 | 0 | 0 | 0 | 0 | - | -
O=C(Nc1c(-c2ccccc2)[nH][nH]c1=O)c1cccs1 | - | - | 0 | - | - | - | -
Cc1ccc(C(=O)c2nc(C(=O)NCCO)nc3ccccc23)cc1 | - | 0 | 0 | 0 | 0 | - | -
COc1nc(N)c(C#N)c(-c2ccc(N(C)CCC#N)cc2)c1C#N | 0 | 0 | 0 | 73 | 0 | 47 | 82
COc1cccc(CC2(CO)CCCN(Cc3ccc(C)s3)C2)c1 (stereo not drawn) | 0 | 0 | 0 | 0 | 0 | - | -
CC(C(=O)N1CCOCC1)n1cc([N+](=O)[O-])cn1 (stereo not drawn) | 0 | 0 | 0 | 0 | 0 | - | -
CC[n+]1c(/C=C2/C=C(C)CC(C)(C)C2)sc2ccc(OC)cc21 | 0 | 0 | 0 | 54 | 0 | 0 | 57
C(=C1/CCCC2=C1Nc1ncnn1C2c1ccccc1)/c1ccccc1 (stereo not drawn) | 0 | 0 | - | 75.7 | 0 | 84.0 | 0
C=CCNC(=O)c1ccc(Cn2c(=S)[nH]c3cc4c(cc3c2=O)OCO4)cc1 | 0 | 0 | 0 | 60.0 | 0 | 0 | -
COc1ccccc1NC(=O)CC(c1ccc(OC(C)C)cc1)c1ccccc1OC (stereo not drawn) | 0 | 0 | 0 | 0 | 0 | - | -
O=C(/C=C/c1cccs1)c1cc(Br)ccc1OC(=O)N1CCOCC1 | 0 | 0 | 0 | 53 | 0 | 0 | -
Cc1[nH]n(-c2ccccc2)c(=O)c1N=Nc1ccc2c(c1)OCCO2 | 0 | 0 | 0 | 0 | 0 | - | -
O=C(Nc1nnc([C@@H]2C[C@H](O)[C@@H](CO)O2)s1)Nc1ccc(F)cc1F | - | - | 0 | - | - | - | -
Cc1ccc(C(=O)N[C@H](C(=O)Nc2ccc(N3CCOCC3)cc2)C(C)C)cc1 | - | - | 0 | 0 | - | - | -
COc1ccccc1Nc1nc(NCCC(C)C)nc(N)c1[N+](=O)[O-] | 0 | 0 | 0 | 53 | 0 | 41 | 80
O=C(Nc1cccc(C(=O)O)c1)Nc1ccc2c(c1)OCO2 | 0 | 0 | 0 | 53.8 | 0 | 62.8 | 49.8
COc1ccc(-c2cc(-c3cccs3)c(C#N)c(SCC(=O)NCc3ccccc3OC)n2)cc1 | 0 | 0 | 0 | 84.1 | 0 | 0 | -
COc1cc(/C=C(\C#N)c2[nH]nc(N)c2C#N)cc(OC)c1O | 0 | 0 | 0 | 65 | 0 | 0 | -
CN(C)c1cc[n+](CC(=O)Nc2ccc(OC(F)F)cc2)cc1 | 0 | 0 | 0 | 0 | 0 | - | -
